# The list is not random: actives were taken first. Their share in the collection is about 3.4%.
# FBW7 activator – human FBW7 E3 ligase activation, primary screen. Q969H0. AlphaScreen FBW7–phospho-cyclin E peptide binding, activator screen. normalized activity (activation), % at 26.1 µM. 650,000 tested, 0.13% active. AID 1259310; in the data active = normalized activity above about 1.9%;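 note: purified mutant Fbw7 with reduced substrate affinity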
# GPR151 activ – activators of human GPR151 | 650,000 tested, 1% active | PathHunter beta-arrestin GPR151 cells, luminescence | activation, % at 11.2 µM; in the data active = activation above about 4.9%;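 note: 0% = median of compound wells and 100% = cells with positive control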
# Target sequence (Q8TDV0 whole entry, looked up): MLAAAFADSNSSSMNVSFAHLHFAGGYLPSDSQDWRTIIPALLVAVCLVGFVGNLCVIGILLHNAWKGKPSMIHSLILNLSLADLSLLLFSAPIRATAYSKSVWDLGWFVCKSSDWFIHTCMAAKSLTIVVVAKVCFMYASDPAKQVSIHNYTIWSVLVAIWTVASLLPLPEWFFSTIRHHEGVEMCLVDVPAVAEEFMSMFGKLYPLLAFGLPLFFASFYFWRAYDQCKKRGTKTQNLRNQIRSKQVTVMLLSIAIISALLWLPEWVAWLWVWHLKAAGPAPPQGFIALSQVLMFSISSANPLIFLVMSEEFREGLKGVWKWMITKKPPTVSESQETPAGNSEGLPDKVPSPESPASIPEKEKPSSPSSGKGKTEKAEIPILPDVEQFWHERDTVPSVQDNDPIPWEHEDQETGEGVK
# TEAD-YAP inh – TEAD-YAP interaction inhibition; inhibition, % at 9.12 µM; HEK-TIYL cells, TEAD-Gal4/YAP UAS-luciferase luminescence; 640,000 tested, 1.4% active; in the data active = inhibition above about 32%;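 note: 0% = median of test compound wells and 100% = reference inhibitor wells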
# MITF inh – inhibitors of human MITF; AlphaScreen MITF homodimerization, bead proximity signal; O75030; inhibition, % at 2.6 µM; 650,000 tested, 0.91% active; in the data active = inhibition above about 50%;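 note: 0% = vehicle wells with protein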
# GPR151 conf act – human GPR151 activation, confirmation screen. activation, % at 11.2 µM. 6,700 tested, under 10 active. GPR151 PathHunter beta-arrestin cells, luminescence, 90 min; % of EA-reagent control over plate median. AID 1508609. shares compounds with GPR151 activ;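 active = mean percent activation across replicates above the confirmation screen cutoff of 4.91%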
# GPR119 counter – activates human GPR119 in a GPR151 counter-screen. GPR119 PathHunter beta-arrestin cells, luminescence, 90 min; 0 = compound-well median, 100 = enzyme-acceptor control. activation, % at 11.2 µM. 6,700 tested, 0.3% active. shares compounds with GPR151 activ;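 active = mean percent activation in the counterscreen above 29.09%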;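 note: counterscreen on off-target GPR119 to flag nonselective hits from the GPR151 activator screen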
# The depositor's hits bear a star; nt = not tested or not shown.
SMILES,FBW7 activator,GPR151 activ,TEAD-YAP inh,MITF inh,GPR151 conf act,GPR119 counter
COc1ccc(-c2nnc(SCC(=O)c3cc(C)n(CC4CCCO4)c3C)o2)cc1 (stereo unspecified),0,4.9*,-7,2,1,6
Cc1ccc(NC(=O)C(=O)N2CCCCC2)cc1C,0,-1,-60,8,nt,nt
CCOC(=O)c1ccc(N2C(=N)S/C(=C\c3ccc(N4CCN(C)CC4)c([N+](=O)[O-])c3)C2=O)cc1,0,0,1,4,nt,nt
CC1CCCCN1C(=O)CCc1nc(-c2ccc(Cl)cc2)no1 (stereo unspecified),0,6.7*,-16,-1,0,-14
CN1CCCc2cc(C(CNC(=O)NC(C)(C)C)N(C)C)ccc21 (stereo unspecified),0,-1,1,9,nt,nt
Cc1nn(-c2ccccn2)c2c1C(=O)CC(C)(C)C2Br (stereo unspecified),0,5.8*,4,16,-1,-8
COCc1ccc([C@@H]2C[C@H]3CN(C4Cc5ccccc5C4)C(=O)[C@]34CCCN24)o1,0,4,-6,6,nt,nt
Cc1sc(NC(=O)/C=C\C(=O)O)nc1-c1ccccc1,0,6.9*,2,3,1,20
CCCNc1cc(C)nc(Nc2ccccc2)n1,0,14*,-23,8,0,-3
COC(=O)C1CCCCN1Cc1ccc2c(c1)CN(Cc1cnn(C)c1C)CCO2 (stereo unspecified),0,5.9*,3,0,1,0
CCOC(=O)c1cc(C(=O)NNC(=O)/C=C/C(=O)O)c(C)nc1C,0,5.3*,-2,6,0,-5
CCCN1C(SCC(=O)NCc2ccc(C)cc2)=NS(=O)(=O)c2ccccc21,0,-1,5,2,nt,nt
Cc1cc(C)n(-c2cc(NCCO)nc(C)n2)n1,0,11*,2,-3,0,-11
O=C(O)c1cc(C23CC4CC(CC(C4)C2)C3)ccc1O,0,14*,6,-10,0,-3
CC(=O)NC(=O)NC(c1ccccc1)c1cccc(Cl)c1 (stereo unspecified),0,6.1*,-7,-9,0,-1
CCN(CC)C(=S)SCCC(=O)NC(=O)Nc1ccc(F)cc1,-1,24*,14,1,-1,-3
COc1ccc(C2=N/C(=C\c3cccc(OC)c3OC)C(=O)O2)c(Cl)c1,0,0,3,-8,nt,nt
CC(=O)N(C)c1nc(-c2ccccc2)ccc1C(=O)NCC1COc2ccccc2O1 (stereo unspecified),0,11*,-1,20,0,-2
O=C1CSC(c2ccccc2)N1c1ccc(Cl)c([N+](=O)[O-])c1 (stereo unspecified),-1,-1,-11,8,nt,nt
CC(C)OC(=O)c1cccc(C(=O)Oc2ccc(Br)cc2)n1,0,6.7*,13,8,-1,-8
COc1ccc(CCn2c(SCC(=O)Nc3ccc(C)c(Cl)c3)nc3ccccc3c2=O)cc1OC,1,-1,11,3,nt,nt
CCCn1c(=O)c2c(nc3n(-c4ccccc4C)c(C)cn23)n(C)c1=O,0,1,1,11,nt,nt
Cc1c(=O)n(OCc2ccccc2F)c2ccccc2[n+]1[O-],0,12*,1,-17,0,-1
COc1nn(C)cc1C(=O)NCC(=O)Nc1ccc2c(c1)Cc1ccccc1-2,0,9.5*,4,8,1,9
COc1cccc(CN2C(=O)C3C(C(=O)Nc4cccc(C)c4)C4C=CC3(O4)C2C(=O)NC2CCCCC2C)c1 (stereo unspecified),0,5.5*,3,-4,0,9
SMILES,FBW7 activator,GPR151 activ,TEAD-YAP inh,MITF inh,GPR151 conf act,GPR119 counter
COc1ccc(N2CCN(C3CCCN(C(=O)CCN4CCCCO4)C3)CC2)cc1 (stereo unspecified),0,5.3*,-5,6,1,10
COc1ccc(/C=C2/SC(=Nc3ccc(O)cc3)NC2=O)c(OC)c1OC,0,2,0,0,nt,nt
Cc1ccc(S(=O)(=O)Nc2cncc(C(=O)NC3CCCCC3C)c2)cc1 (stereo unspecified),0,1,5,-12,nt,nt
CC(=O)Nc1ccc(-c2nc3ccc(C)cc3[nH]2)cc1,0,-3,10,2,nt,nt
CCN(CC)S(=O)(=O)c1ccc(Cl)c(C(=O)Oc2cccc(NC(=O)c3ccccc3Cl)c2)c1,0,-1,12,-4,nt,nt
O=C(N/N=C/c1ccccc1O)c1cc(-c2ccc(Br)cc2)n[nH]1,0,5.5*,2,16,1,-5
COc1ccc(C(=O)N2c3ccccc3CC2C)cc1OC (stereo unspecified),0,6.4*,0,-1,0,0
Cc1ccccc1Cn1c(NCCOCCO)nc2c1c(=O)n(C)c(=O)n2C,0,0,-1,-3,nt,nt
Cc1ccc(C(=O)N/C(=C/c2cccc([N+](=O)[O-])c2)C(=O)Nc2ccc(Br)cc2)cc1,0,0,1,0,nt,nt
COc1ccc(C(=O)N(Cc2cccs2)C2CC(C)(C)NC(C)(C)C2)cc1,1,7.4*,13,5,0,5
CCC1CN(CCC(=O)NC2CCOC2)Cc2ccc(Cl)cc2O1 (stereo unspecified),0,-1,6,9,nt,nt
Cc1ccn2c(C(=O)N/N=C\c3ccccc3[N+](=O)[O-])c(C)nc2c1,0,0,-4,-6,nt,nt
O=C1C2(COCOC2)COCC12COCOC2,0,0,-2,0,nt,nt
COc1cc(C=O)ccc1Oc1ncccc1[N+](=O)[O-],0,8.0*,7,-3,1,-5
O=C(/C=C/c1ccc([N+](=O)[O-])cc1)Nc1ccccc1C(=O)Nc1cccc(C(=O)O)c1,0,4.9*,-6,1,1,18
CCn1nccc1C(=O)Nc1ccc(OC)c2ccccc12,0,-1,-5,11,nt,nt
CC(C)Nc1cc(N2CCC(=O)CC2)c2noc3c2c1C(=O)c1ccccc1-3,0,0,-16,22,nt,nt
O=C(OCc1csc(-c2ccccc2)n1)C12CC3CC(CC(O)(C3)C1)C2,0,-1,6,4,nt,nt
CO[C@@H]1COC(=O)C/C=C/[C@H](C)[C@H](OC)COC(=O)[C@H](C)COC(=O)C/C=C/[C@@H]1C,0,5.1*,nt,-1,1,6
Cc1ccc(N2C(=O)CN(S(C)(=O)=O)CC2(C)C(=O)NC2CCCCC2)cc1C (stereo unspecified),0,5.1*,1,3,1,-9
CCSc1nc2sccn2c(=O)c1C(=O)Nc1cc(C(C)(C)C)nn1C,0,5.0*,-4,6,1,3
